# Measurements published in PubChem BioAssay (NCATS).
# Active and inactive are the calls of the source. Calls follow the shape of the full dose curve.
# Assay: qHTS drug screen for cell cycle checkpoint inhibitors in PARPi-resistant BRCA-mutant ovarian cancer cell lines. (AID 1963452)
# Details: PEO1/OlaR viability, CellTiter-Glo luminescence, 96 h; for Z-AUC: stronger effect = lower value
# Summary of the method: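 PEO1, PEO4 and PEO1/OlaR ovarian cancer cells, 600 per well, exposed 96 h at 37C to a dilution series. Viability read by CellTiter-Glo luminescence, normalized to DMSO and empty wells; activity summarized as Z-AUC.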
# [1] = measured here: PEO1 parental Z-AUC
# Potency is read from the fitted curve at half-maximal effect.
SMILES,Z-AUC,Z-AUC [1],Z-AUC (measured here: PEO4 Z-AUC),Potency
COc1ccc(-c2ccc3c(N4CCOCC4)nc(N4C[C@@H](C)O[C@@H](C)C4)nc3n2)cc1CO,1.56 (inactive),1.12,1.19,–
Cn1c(=O)c(F)c(Nc2ccc(I)cc2F)c2c(=O)n(C[C@@H](O)CO)cnc21,–,-1.86,-2.03,123 nM (active)
COc1cc(F)c(F)c(Nc2ccc(I)cc2F)c1NS(=O)(=O)C1(C[C@H](O)CO)CC1,–,-1.43,-1.19,2450 nM (active)
CC(C)(N)C(=O)N[C@H](COCc1ccccc1)C(=O)N1CCC2(CC1)CN(S(C)(=O)=O)c1ccccc12,1.64 (inactive),1.18,1.52,–
Cc1csc(NC(=O)c2sc3nc4c(c(C(F)(F)F)c3c2N)CCC4)n1,0.359 (inactive),0.125,0.375,–
CS(=O)(=O)c1ccc(C(=O)Nc2ccc(Cl)c(-c3ccccn3)c2)c(Cl)c1,0.211 (inactive),-0.252,-0.353,–
Cc1c(CCOc2ccc(C(=O)O)cc2)c2cc(Cl)ccc2n1C(c1ccccc1)c1ccccc1,0.749 (inactive),1.16,0.896,–
N#CC[C@H](C1CCCC1)n1cc(-c2ncnc3[nH]ccc23)cn1,0.476 (inactive),0.0833,0.752,–
CNC(=O)c1ccc(N2C(=S)N(c3ccc(C#N)c(C(F)(F)F)c3)C(=O)C2(C)C)cc1F,0.0364 (inactive),0.676,0.909,–
CN(C(=O)c1ccc(F)cc1C(F)(F)F)C1CCN(c2nnc(-c3ccnn3C)c3ccccc23)CC1,-0.541 (inactive),-0.599,-0.538,–
C[C@]1(c2nc3c(C(N)=O)cccc3[nH]2)CCCN1,0.745 (inactive),0.586,0.314,–
CCOc1ccn(-c2ccc(F)cc2)c(=O)c1C(=O)Nc1ccc(Oc2ccnc(N)c2Cl)c(F)c1,-0.773 (inactive),-0.706,-0.86,–
c1ccc(-c2nn3c(c2-c2ccnc4cc(OCCN5CCOCC5)ccc24)CCC3)nc1,0.744 (inactive),0.379,0.692,–
COc1ccc2c3n(c(=NC(=O)c4cccnc4)nc2c1OC)CCN3,-0.738 (inactive),-0.328,-0.378,–
CCN(CC)CCCC(C)Nc1ccnc2cc(Cl)ccc12 (configuration not stated),0.106 (inactive),0.505,0.615,–
CC[C@H](Nc1ncnc2nc[nH]c12)c1nc2cccc(F)c2c(=O)n1-c1ccccc1,0.714 (inactive),0.526,0.476,–
Cc1cccc(-c2nn(C(=S)Nc3ccccc3)cc2-c2ccnc3ccccc23)n1,0.884 (inactive),0.402,0.406,–
O=C(Nc1nc2ccccc2n1CCN1CCOCC1)c1cccc([N+](=O)[O-])c1,1.54 (inactive),1.06,1.04,–
CCCS(=O)(=O)Nc1ccc(F)c(C(=O)c2c[nH]c3ncc(Cl)cc23)c1F,-0.11 (inactive),0.791,0.927,–
